# Compound activity from PubChem.
# Pf Dd2 inh = Plasmodium falciparum Dd2 growth inhibition; AID 1347417; P. falciparum Dd2 growth, SYBR Green, 72 h; 120,000 tested, 4.3% active; Potency, µM (titrated, usually from 28.9 µM), actives largely listed as inhibitors; active means well fitted inhibition curve with a large enough effect; further: nearly all actives have a fitted effect of over 65% in size
#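 Infected erythrocytes (Dd2, 0.3% parasitemia, 2.5% hematocrit final) are added to compound in RPMI-1640/Albumax II medium, grown 72 h at 37C in low oxygen, then lysed with saponin/Triton-X containing SYBR Green and read by fluorescence.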
# A number is an active result; 0 = inactive; [ ] = dose if it differs, or a comment. Shown is part of a subset that was picked to be rich in hits.
SMILES,Pf Dd2 inh
O=C1Nc2ccccc2CC12CCCN2Cc1cccnc1 (configuration not stated),0
CCOc1ccc(C(=O)N(C)C2CCc3nnc(C)n3CC2)cc1OCC (configuration not stated),0
COC(=O)c1scc(-c2ccc(C)cc2)c1S(=O)(=O)Nc1cc(C)c(Cl)cc1OC,8.91µM
COCCN1C(=O)c2ccccc2C(C(=O)Nc2nnc(C(C)C)s2)C12CCCCC2 (configuration not stated),11µM
Cc1ccc(NC(=O)C(=O)NCC(c2cccnc2)N2CCOCC2)cc1C (configuration not stated),0
O=C(NCc1ccc(F)cc1)C1CCc2nnc(-c3ccc(Cl)nc3)n21 (configuration not stated),7.1µM
CCOC(=O)C1CCCN(C(=O)Cn2ncc3c4ccccc4n(Cc4ccccc4)c3c2=O)C1 (configuration not stated),0
Cc1noc(C)c1-c1cc(-c2ccccc2F)cn2cncc12,7.1µM
O=C1CCCCC(C(=O)N2CCc3ccccc3C2)N1 (configuration not stated),0
CS(=O)(=O)c1ccc(CN2CCOC[C@H]2c2ncc(-c3cccc(Cl)c3)[nH]2)cc1,0
Cc1ccc(C(=O)N2CCn3c(nnc3-c3ccncc3)C2)cc1,0
CC(C)Cc1ccc(CN2CCC3(Cc4ccccc4CNC3=O)C2)cc1 (configuration not stated),13µM
COc1ccccc1CC(=O)Nc1ccc2c(N3CCCCC3)ncnc2c1,14.1µM
Cn1cnc(C(=O)NC2CCN(C(=O)N3CC4CC(C3)[C@H]3CCCC(=O)N3C4)CC2)c1 (some centres not stated),0
COc1cc(F)ccc1-c1cc(-c2ccc(=O)[nH]c2)c2cncn2c1,0
O=C(Nc1ccc2c(c1)CN(Cc1ccccc1F)C(=O)CO2)c1ccc(F)cc1,0
O=C(NCc1cccnc1)C1CCN(Cc2cc3ccccc3n2Cc2ccccc2)CC1,11µM
O=[S+]([O-])(c1ccncc1)c1nnn2c1nc(NC1CCCC1)c1ccccc12,0
CCN1C(=O)Cc2cc(C(=O)NCC3CCCO3)ccc21 (configuration not stated),0
c1cc(-c2cc(-c3cn[nH]c3)cn3cncc23)ccn1,0
O=C([C@@H]1C[C@H](Oc2ccccc2)CN1S(=O)(=O)Cc1ccccc1)N1CCOCC1,0
CCN1CCC2(Cc3ccccc3CN(C(=O)Cc3ccc(OC)cc3)C2)C1 (configuration not stated),8.91µM
CCOc1ccc(CN2CC[C@@](C)(O)[C@H](N3CCCC3)C2)cc1OC,0[5.79 µM]
O=C1NCCCCCCN(C(=O)c2cccnc2)[C@H]2CCC[C@@H]12,0
COc1ccc(CC(=O)N2CCc3nc(C4CC4)nc(-c4ccc(Cl)cc4)c3C2)cc1,0
SMILES,Pf Dd2 inh
COc1ccc(OC)c(CNC(=O)C2Cn3cccc3C(=O)N2CC(C)C)c1 (configuration not stated),0
CN(C)C(=O)CO[C@@H]1COCC[C@H]1NC(=O)c1cccc(-n2cccn2)c1,0
CC(C)(C)C1CCc2c(sc(NC(=O)c3ccc(Cl)cc3)c2C(=O)NCc2ccco2)C1 (configuration not stated),5.6µM
Cn1cc(C(=O)NCC(=O)N2CCCCCNC(=O)CC2c2ccccc2)cn1 (configuration not stated),0
COCCN1CCCCC(CC(=O)Nc2ccc(OC)cc2)C1=O (configuration not stated),0
COc1cccc(-c2nn3c(=O)cc(CN4CCN(C(=O)COc5ccccc5C)CC4)nc3s2)c1,11µM
CCOC(=O)c1ccc(NC(=O)Cn2cc(C(=O)c3cccs3)c3ccccc32)cc1,0
O=C(N[C@H]1CO[C@H]2[C@@H]1OC[C@@H]2n1nnnc1Oc1ccc(-n2ccnc2)cc1)C1CCCCC1,0
COc1ccc(C(=O)N2CCCCCCNC(=O)CC2)cc1F,0
NC(=O)c1cnc2n1CCN(C(=O)c1cccc(Oc3ncccn3)c1)C2,0
COC(=O)c1scc(-c2ccc(C)cc2)c1S(=O)(=O)Nc1ccc(F)cc1F,0
COc1cccc(-c2noc(-c3ccc(-c4cn[nH]c4)nc3)n2)c1OC,0
O=C(c1ccccn1)N1CCC2(CC1)NC(=O)N(Cc1ccc(Cl)cc1)C2=O,0
COc1ccccc1C(=O)NC1CCN(c2cc(-c3ccc(F)cc3)[nH]n2)C1 (configuration not stated),0
COCC1(C(=O)N2CCN(c3cc(C4CC4)ncn3)CC(O)C2)CC1 (configuration not stated),0
COCCn1c(COc2ccc3c(c2)ncn3C)nnc1C1CC(N)C1 (configuration not stated),0
Cc1cc(CN(C)c2cc(C3CC(O)C3)ncn2)n[nH]1 (configuration not stated),0
COCCN1C(=O)c2ccccc2C(C(=O)NCc2ccccc2)C12CCCCC2 (configuration not stated),0
COc1ccc(NC(=O)Cn2c(-c3ccccc3)nc(C)c(CCO)c2=O)cc1OC,0
COc1ccc(-n2nc(C(=O)N3CCN(c4ccccc4OC)CC3)c3c4ccccc4n(C)c3c2=O)cc1,0
O=C(COc1ccccc1)N1CCC(c2noc(-c3ccncc3)n2)C1 (configuration not stated),0[5.79 µM]
O=C(CCC1CCCC1)N1CCc2c([nH]c3ccccc23)C1c1ccc(F)cc1 (configuration not stated),11.2µM
C=CCN1CCN(C(=O)[C@@H]2Cc3c[nH]c4cccc(c34)[C@H](CC(C)C)N2)CC1,11.2µM
CCOC(=O)c1ccc(N2C(=O)c3[nH]nc(-c4ccc(C)cc4)c3C2c2ccc(O)c(OCC)c2)cc1 (configuration not stated),7.1µM
COc1ccc(C2(C(=O)N3CCC(Cc4ccccc4)CC3)CCOCC2)cc1,0
SMILES,Pf Dd2 inh
O=C1CC(c2ccccc2)N(C(=O)c2ccsc2)CCCCCN1 (configuration not stated),0
c1ccc(Nc2cc3c(cn2)NCCN(Cc2ccsc2)C3)cc1,0
COc1cc(NC(=O)Cn2c(-c3ccccc3)nc(C)c(CCO)c2=O)cc(OC)c1OC,0
COc1ccc(C(=O)NC(C(=O)NC(C)C(C)C)C2CCN(C(=O)c3ccc(C)cc3)CC2)cc1 (configuration not stated),2.5µM
CC(=O)N[C@H](C)c1onc(-c2ccc(Cl)cc2)c1C(=O)O,0
Cc1noc([C@@H]2CC(F)(F)CN2C(=O)c2cocn2)n1,0
COC(=O)[C@@H]1Cc2c([nH]c3ccccc23)[C@H]2C[C@H](N3CCCCC3)C[C@@H](c3ccccc3F)N21,1.41µM
CN1C[C@@H](NC(=O)Nc2ccc(F)cc2)C[C@H]1c1nc(-c2ccccn2)no1,0
CCc1ccc(S(=O)(=O)N2CCN(C3CCN(Cc4cccnc4)C3=O)CC2)cc1 (configuration not stated),0
CN1CCCN(C(=O)NCCc2ccccc2)c2ccccc21,0
c1cncc(-c2ccnc(NCCc3csc(-c4ccncc4)n3)n2)c1,0
Cc1ccc(C)c(CN2C(=O)NC3(CCN(C(=O)c4ccncc4)CC3)C2=O)c1,0
Cc1cc(CN(C)Cc2cn(-c3cccc(F)c3)nc2-c2ccc(C)o2)n[nH]1,0
COC[C@@H]1CN(C(=O)Cc2ccccc2C)C[C@H]1C(N)=O,0
COc1ccc(Cn2c(-c3cccc(Cl)c3)nc(C)c(CCO)c2=O)cc1F,0
O=C(NCc1ccncc1)C1c2ccccc2C(=O)N(C2CCCC2)C12CCCCC2 (configuration not stated),0
CN1CCCCCCN(Cc2cccnc2)[C@H]2CCC[C@H]2C1=O,0
O=C(Nc1cccc(F)c1)N1CCC(O)(c2csc(CN3CCOCC3)n2)CC1,0
